Among the test systems are HCT-15 colon; HT29 colon; SNB-75 CNS; SNB-19 CNS; U251 CNS; PC-3 prostate; UACC-62 melanoma; LOX IMVI melanoma; SK-MEL-28 melanoma.
Common to all, as to test: NCI-60 one-dose screen, 48 h (100 = growth as untreated, 0 = no growth, -100 = all killed)
Settings in all cases: 10 µM unless noted

The panel holds about 83,000 compounds, 20% with a hit somewhere; the sample as a whole holds those more often.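 How to read the values: 0–100, growth inhibition (40 = 60% inhibited); 0, no net growth; -100 to 0, cell death (-40 = 40% of starting cells died; -100 = all dead).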 Unmarked numbers belong to inactive results. Active and inactive are the calls of the source. Rule for the calls: active = growth percent below 10; inactive = the rest.

`CC(C)C[C@@H](NC(=O)[C@@H](Cc1ccccc1)NC(=O)c1cnccn1)B1Oc2ccc(C[C@H](NC(=O)[C@H](Cc3ccc4c(c3)OB([C@@H](CC(C)C)NC(=O)[C@@H](Cc3ccccc3)NC(=O)c3cnccn3)O4)NC(=O)[C@@H](N)CC3CCC4OB([C@@H](CC(C)C)NC(=O)[C@@H](CC5CCCCC5)NC(=O)C5CNCCN5)OC4C3)C(=O)NCCCC[C@@H]3NC(=O)[C@@H](Cc4ccccc4)NC(=O)[C@H](CC(=O)O)NC(=O)CNC(=O)[C@H](CCCNC(=N)N)NC3=O)cc2O1` (stereo partly specified): the growth in the assay on HCT-15 colon is -49.1% (active); in the assay with HT29 colon it was -61.9% (active); in the assay on SNB-75 CNS, -64% (active); with SNB-19 CNS, -24.7% (active); in the assay with U251 CNS it was -58.4% (active); in the assay with PC-3 prostate, -48.4% (active). Also, the growth with UACC-62 melanoma was -73.8% (active); in the assay with LOX IMVI melanoma it was -87.9% (active); with SK-MEL-28 melanoma, -31.7% (active).

Turning to `CCN(CC)c1ccc2c(c1)Oc1nc(N)c(C#N)c(N)c1C2Sc1ccc(SC)cc1` (stereo unspecified), the growth is -14.3% (active) in the assay with HCT-15 colon; -76.6% (active) with HT29 colon; -54.9% (active) with SNB-75 CNS; -64.1% (active) in the assay with SNB-19 CNS; -92% (active) in the assay with U251 CNS; -28.5% (active) in the assay with PC-3 prostate. In addition, the growth in the assay with UACC-62 melanoma is -14.4% (active); in the assay on LOX IMVI melanoma it was -96.9% (active); in the assay with SK-MEL-28 melanoma it was -9.16% (active).

`C#CC(F)(F)[C@]1(O)CC[C@H]2[C@@H]3CCC4=CC(=O)CCC4=C3[C@@H](c3ccc(C4CC4)cc3)C[C@@]21C`: the growth was 59.3% with HCT-15 colon; -63.9% (active) in the assay with HT29 colon; -15.9% (active) with SNB-75 CNS; 46.1% in the assay with SNB-19 CNS; -32.2% (active) in the assay with U251 CNS; -53.8% (active) in the assay with PC-3 prostate. Further, the growth in the assay on UACC-62 melanoma was 26.7%; in the assay with LOX IMVI melanoma it was -84.6% (active); with SK-MEL-28 melanoma it was 90.2%.

For the compound `CCCCCCCCCCCCC[N+](C)(C)Cc1ccccc1`, the growth in the assay on HCT-15 colon is 64.7%; in the assay on HT29 colon it was -62.7% (active); in the assay with SNB-75 CNS, -52.9% (active); in the assay on SNB-19 CNS, -60.7% (active); in the assay with U251 CNS, 7.89% (active); in the assay on PC-3 prostate, -23.7% (active). For the same compound, the growth is -83.9% (active) in the assay with UACC-62 melanoma, -88.3% (active) in the assay with LOX IMVI melanoma and -57% (active) with SK-MEL-28 melanoma.

With `CC1CCNC(C)C1` (stereo unspecified), the growth with HCT-15 colon is 108%; in the assay on HT29 colon, 110%; in the assay on SNB-75 CNS, 86.5%; in the assay on SNB-19 CNS, 114%; with U251 CNS, 108%; with PC-3 prostate, 90.3%. Besides, the figures for the growth with UACC-62 melanoma, in the assay with LOX IMVI melanoma and with SK-MEL-28 melanoma were 102%, 100% and 115%, respectively.

As for `CC[C@@H](C(=O)[C@@H](C)[C@@H](O)[C@H](C)[C@@H]1O[C@@H]([C@@H](CC)C(=O)O)CC[C@@H]1C)[C@H]1OC2(C=C[C@@H](O)[C@]3(CC[C@@](C)([C@H]4CC[C@](O)(CC)[C@H](C)O4)O3)O2)[C@H](C)C[C@@H]1C` (stereo partly specified), the growth in the assay on HCT-15 colon is 19.8%; in the assay with HT29 colon, 13.5%; in the assay on SNB-75 CNS, -28.8% (active); in the assay on SNB-19 CNS, -33.7% (active); in the assay on U251 CNS, 0.353% (active); in the assay on PC-3 prostate it was 31.2%. For the same compound, the growth in the assay with UACC-62 melanoma was -96.2% (active); in the assay on LOX IMVI melanoma it was 8.3% (active); in the assay on SK-MEL-28 melanoma, -89.8% (active).

As to `CCNC(=O)Oc1ccc(/C(=C(\C)c2ccc(Cl)cc2)c2ccc(OCCN(CC)CC)cc2)cc1`, the growth is 1.8% (active) in the assay with HCT-15 colon; -23.2% (active) in the assay with HT29 colon; 45.2% in the assay on SNB-75 CNS; 59.2% with SNB-19 CNS; 21.1% with U251 CNS; 31.4% in the assay with PC-3 prostate. Also, the growth is -68.3% (active) with UACC-62 melanoma, -59% (active) in the assay on LOX IMVI melanoma and -62.3% (active) in the assay with SK-MEL-28 melanoma.

`Nc1ccc(S(=O)(=O)O)c2ccc(N=Nc3ccc(N=Nc4ccc(S(=O)(=O)O)cc4)c4ccccc34)c(O)c12`: the growth is 115% in the assay with HCT-15 colon; 103% with HT29 colon; 76.5% with SNB-75 CNS; 95.9% in the assay on SNB-19 CNS; 111% with U251 CNS; 91.6% with PC-3 prostate. For the same compound, the growth is 91.3% in the assay on UACC-62 melanoma, 98.1% with LOX IMVI melanoma and 109% in the assay with SK-MEL-28 melanoma.

Turning to `Nc1nc2ccc3[nH]ncc3c2c2c1CCCC2`, the growth is 3.93% (active) in the assay with HCT-15 colon; 5.02% (active) in the assay on HT29 colon; -46.9% (active) in the assay with SNB-75 CNS; 8.98% (active) with SNB-19 CNS; 8.3% (active) in the assay with U251 CNS; 3.35% (active) with PC-3 prostate. Besides, the growth in the assay on UACC-62 melanoma is 10.9%; in the assay on LOX IMVI melanoma, -9.24% (active); in the assay with SK-MEL-28 melanoma, 9.47% (active).

As to `O=C1Nc2c(ccc(Cl)c2Cl)/C1=C\c1ccc(C(F)(F)F)cc1`, the growth in the assay with HCT-15 colon is 81.9%; in the assay on HT29 colon, 74.4%; in the assay on SNB-75 CNS, 73.4%; in the assay on SNB-19 CNS, 81.6%; with U251 CNS it was 74.2%; in the assay on PC-3 prostate, 62.5%. Besides, the growth was 61.9% in the assay with UACC-62 melanoma, 67% with LOX IMVI melanoma and 97.4% in the assay on SK-MEL-28 melanoma.

Consider `CN(C)c1ccc(N=Nc2ccccn2)c(O)c1`, for which the growth was 31.6% in the assay on HCT-15 colon; 24.1% with HT29 colon; 42.7% with SNB-75 CNS; 18.6% with SNB-19 CNS; 11.7% in the assay on U251 CNS; 33.8% in the assay with PC-3 prostate. The growth with UACC-62 melanoma was -28.3% (active); in the assay on LOX IMVI melanoma, 8.14% (active); with SK-MEL-28 melanoma, 32.8%.

In the case of `CCNC(=O)Oc1ccc(/C(=C(\C)c2ccc(Cl)cc2)c2ccc(OCCN3CCCCC3)cc2)cc1`, the growth in the assay with HCT-15 colon is 2.75% (active); in the assay on HT29 colon it was 0.431% (active); with SNB-75 CNS, 61.7%; in the assay with SNB-19 CNS it was 64.5%; with U251 CNS, 32.9%; in the assay with PC-3 prostate, 28.7%. Besides, the values for the growth in the assay with UACC-62 melanoma, with LOX IMVI melanoma and in the assay with SK-MEL-28 melanoma were -45.7% (active), 10.6% and -30.4% (active), respectively.

Regarding `CCOC(=O)c1c(C(=O)OCC)c2cc(-c3ccn4c(C(=O)c5ccccc5)c(C(=O)OCC)c(C(=O)OCC)c4c3)ccn2c1C(=O)c1ccccc1`, the growth in the assay with HCT-15 colon is 95.6%; with HT29 colon, 97.3%; in the assay on SNB-75 CNS it was 84.1%; in the assay on SNB-19 CNS, 100%; in the assay with U251 CNS it was 99.7%; in the assay on PC-3 prostate it was 80.6%. Besides, the growth is 85.2% with UACC-62 melanoma, 85.1% in the assay on LOX IMVI melanoma and 113% in the assay with SK-MEL-28 melanoma.

For `Cc1cc(N2CCSCC2)nc(NC2CCCC(Nc3ccnc4cc(Cl)ccc34)C2)n1` (stereo unspecified), the growth in the assay on HCT-15 colon was -67.8% (active); in the assay with HT29 colon, -58.7% (active); with SNB-75 CNS it was -60.1% (active); in the assay on SNB-19 CNS, 1.4% (active); with U251 CNS, -65.7% (active); in the assay with PC-3 prostate, -45.7% (active). For the same compound, the results for the growth in the assay with UACC-62 melanoma, in the assay on LOX IMVI melanoma and with SK-MEL-28 melanoma were -87.8% (active), -84.8% (active) and -79.9% (active), respectively.

(Values after PubChem BioAssay (NCI).)
